m5-HT2A agonist: mouse Htr2a agonists via beta-arrestin recruitment, primary screen, cell-based, luminescence; 5-hydroxytryptamine receptor 2A (Mus musculus), P35363; CHO-K1 mHTR2A beta-arrestin complementation; percent of 30 µM serotonin response; activation, % at 7.6 µM; actives 0.66% (n = 360,000);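 active = activation above a run cutoff, the mean activation of all tested compounds plus 3 SD, cut at about 14% in these data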;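 note: 0% = plate median of compound wells and 100% = 30 µM serotonin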
Target sequence (P35363 whole entry, looked up): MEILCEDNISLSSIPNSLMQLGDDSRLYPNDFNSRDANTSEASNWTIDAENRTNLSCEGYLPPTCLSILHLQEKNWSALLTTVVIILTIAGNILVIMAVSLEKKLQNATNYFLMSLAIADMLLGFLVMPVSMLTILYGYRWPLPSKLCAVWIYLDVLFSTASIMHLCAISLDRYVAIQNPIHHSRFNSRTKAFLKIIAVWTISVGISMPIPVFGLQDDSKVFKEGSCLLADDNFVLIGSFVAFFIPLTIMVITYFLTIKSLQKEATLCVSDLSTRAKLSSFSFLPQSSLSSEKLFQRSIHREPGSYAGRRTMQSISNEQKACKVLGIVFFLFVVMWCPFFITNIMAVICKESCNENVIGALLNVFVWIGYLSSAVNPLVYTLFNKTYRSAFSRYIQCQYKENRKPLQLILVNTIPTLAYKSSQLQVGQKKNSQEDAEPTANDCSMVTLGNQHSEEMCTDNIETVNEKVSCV
MOR-DOR ag: agonists of OPRM1-OPRD1 heterodimerization, primary screen, cell-based, luminescence. Mu-type opioid receptor (Homo sapiens) + Delta-type opioid receptor (Homo sapiens), …. cells. activation, % at 9.3 µM. actives 0.3% (n = 340,000); in the data active = activation above about 18%;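 note: 0% = vehicle-treated cells and 100% = reference agonist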
HTR5A ag ctr: HTR5A agonists in luminescence cell assay, primary screen, counter-screen for OPRM1-OPRD1 heterodimer agonist project, full-deck HTS | activation, % at 9.3 µM | actives 0.61% (n = 340,000) | AID 504692, 2011 | cell-based; in the data active = activation mostly above about 9.5%, no sharp cut-off; inactive = mostly below about 7.6%;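 note: 0% = cells with vehicle only and 100% = reference agonist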
MOR-DOR inv ag: inverse agonists of MOR-DOR heterodimerization, primary screen, cell-based, luminescence; Mu-type opioid receptor (Homo sapiens) + Delta-type opioid receptor (Homo sapiens), …; actives 0.21% (n = 340,000); inhibition, % at 9.3 µM; cell-based MOR-DOR heterodimer luminescence, inverse agonism; in the data active = inhibition above about 22%, passing the limit was not always enough;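 note: 0% = cells with DMSO and 100% = wells without cells with DMSO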
HTR5A inv ctr: HTR5A inverse agonists in luminescence cell assay, primary screen, counter-screen for OPRM1-OPRD1 heterodimer inverse agonist project, full-deck HTS. 5-hydroxytryptamine receptor 5A (Homo sapiens), P47898. HTR5A cell line, inverse agonism. inhibition, % at 9.3 µM. actives 0.083% (n = 340,000). AID 504634, 2011; in the data active = inhibition mostly above about 23%, no sharp cut-off; inactive = mostly below about 18%;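 note: 0% = cells with DMSO and 100% = no-cell wells with DMSO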
MOR ag counter: OPRM1 agonists via beta-arrestin recruitment, confirmation, counter-screen for mouse HTR2A agonist project, cell-based, luminescence, single concentration. shares compounds with m5-HT2A agonist. U2OS OPRM1 beta-arrestin PathHunter; DMSO 0%, DAMGO 9.3 µM 100%. activation, % at 9.3 µM. actives 5.3% (n = 2,300). AID 624380, 2012;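 active = mean activation above the mean of DMSO-only wells plus 3 SD, cut at about 0.5% in these data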
m5-HT2A ag conf: mouse HTR2A agonists, beta-arrestin recruitment, confirmation, cell-based, luminescence, CHO-K1 PathHunter, triplicate | shares compounds with m5-HT2A agonist | DMSO 0%, 30 µM serotonin 100% | activation, % at 7.6 µM | actives 19% (n = 2,300);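 active = mean activation across triplicates above the hit threshold derived in the original primary screen, cut at about 15% in these data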
Numbers without * were called inactive; . = no result given. Most compounds without a hit are left out; they make up all but 1.6% or so of the library.

SMILES | m5-HT2A agonist | MOR-DOR ag | HTR5A ag ctr | MOR-DOR inv ag | HTR5A inv ctr | MOR ag counter | m5-HT2A ag conf
Cc1n[nH]c(=S)n(/N=C/c2cccs2)c1=O | 14* | -2 | 1 | 11 | -46 | -1 | -5
CC(C)CC(C(=O)Nc1ccccc1)N1C(=O)C2C3C=CC(C3)C2C1=O (stereo not drawn) | 3 | -1 | 3 | 3 | -51 | . | .
Cc1cc(=O)c(C(=O)Nc2cccc(C(=O)NC3CC3)c2)nn1-c1ccccc1Cl | 15* | -2 | 8 | 7 | -19 | -1 | 0
O=C(Cc1c(F)cccc1Cl)Nc1cc(S(=O)(=O)N2CCOCC2)ccc1N1CCOCC1 | -1 | 0 | 2 | 0 | -6 | . | .
O=C(OCC(=O)N1CCN(C(=O)c2ccco2)CC1)c1ccc(Cl)nc1 | 13 | 0 | -2 | 2 | 8 | . | .
NC(=O)NNc1ncc(C(F)(F)F)cc1Cl | 1 | -2 | -1 | 8 | 4 | . | .
O=C1NC[C@H](Cc2ccccc2)N(C[C@H]2CCCN2C[C@H](Cc2ccc(O)cc2)N2C[C@H](Cc3ccc(O)cc3)N(CC3CCCCCC3)C(=O)C2=O)C1=O | 26* | -2 | -3 | 8 | 9 | -1 | 73*
CCn1c(=S)[nH]c2c(=O)n(C)c(=O)n(C)c21 | 17* | 1 | -1 | -7 | 3 | 0 | 3
Cc1cc(C)n(/N=C/c2ccc(O)cc2)c(=O)c1C#N | 20* | -3 | -1 | 16 | -8 | -1 | -4
COc1ccc(C(=O)NNC2=CC(=O)CC(C)(C)C2)cc1 | 19* | -1 | -4 | 6 | -11 | -1 | 1
CCCC(=O)N1CC2(C)CN(C(=O)CCC)CC(CCC)(C1)C2=O | 16* | 0 | 1 | 2 | -18 | -1 | -4
COc1ccc(S(=O)(=O)N2CCOC2CNC(=O)C(=O)NCCN2CCOCC2)cc1OC (stereo not drawn) | 8 | -3 | 3 | 11 | -14 | . | .
CCC(C(=O)NC(C)(C)C)n1c(-c2ccc(C)cc2)nc2ccccc21 (stereo not drawn) | -6 | . | . | . | . | . | .
COCCn1cnnc1SCC(=O)Nc1sc2c(c1C#N)CCC2 | 17* | -3 | 7 | 14 | 6 | -1 | 0
COC(=O)[C@H](NC(=O)c1cc([C@@H](NC(=O)OC(C)(C)C)C(C)C)sc1N)C(C)C | 0 | . | . | . | . | . | .
CCCNC(=O)c1cc(C2CCCCN2C(=O)c2cc(OC)c(C)c(OC)c2)on1 (stereo not drawn) | 16* | . | . | . | . | -1 | -4
CSc1nc(C)c(C(=O)Nc2ccccc2)c(-c2ccco2)c1C#N | 16* | -3 | 5 | 15 | -6 | 0 | -3
CNc1cccnc1C=NNC(N)=S | 15* | 0 | 2 | -1 | -9 | -1 | -3
O=C(NC1(N2CCOCC2)CC1)c1ccc(Cl)cc1 | 15* | -3 | -1 | 16 | 2 | -1 | -2
Cc1ccc(C)c(OCCSc2nnc(-c3cccnc3)n2N)c1 | -5 | 0 | 1 | 2 | -2 | . | .
COc1ccc(-c2nn(-c3ccccc3)cc2C(N)=O)cc1OC | 0 | -3 | -2 | 16 | -2 | . | .
COc1ccc(NC(=O)Cn2nnc(C(=O)NCc3cccs3)c2N)cc1 | 15* | -2 | -3 | 12 | -3 | -1 | -1
CC(=O)N1CCN(c2ccnc3cc(Cl)ccc23)CC1 | 5 | -1 | -4 | 7 | -1 | . | .
COc1ccc(CN2CCN(c3ccccn3)CC2)c(OC)c1C | 3 | -2 | -7 | 11 | 3 | . | .
COc1ccccc1-c1ccc2c(c1)C(C)(Cc1ccccc1C#N)C(=O)N2 (stereo not drawn) | 7 | . | . | . | . | . | .
CC(=O)Nc1ccc(Sc2ncccc2C(=O)Nc2ccc(F)cc2)cn1 | 4 | -2 | -6 | 14 | -7 | . | .
O=C(Nc1nnc(-c2ccc(Cl)s2)o1)C1CCCCC1 | 10 | 2 | 3 | -10 | -8 | . | .

Compound activity from PubChem.
